Only some compounds are listed: those with a hit (about 1.3% of all), similar ones and a draw of the others.
RXFP1 agonist: qHTS Assay for Agonists of the Relaxin Receptor RXFP1. Relaxin receptor 1 (Homo sapiens), Q9HBX9. HEK293T-RXFP1 cAMP TR-FRET, 30 min; response scale: percent of porcine relaxin response, buffer zero. Potency, µM (top dose mostly 57.5 µM), without a hit: top-dose activation, usual class: activators. 370,000 compounds, 0.3% hits; active = well fitted activation curve with a large enough effect; inconclusive = small, poorly fitted or top-dose-only effect; note: potency is the fitted concentration of half-maximal effect; % is set by controls: 0 for no effect and ±100 for the full control effect; nearly all actives have a fitted effect of over 60% in size
Target sequence (Q9HBX9 whole entry, looked up): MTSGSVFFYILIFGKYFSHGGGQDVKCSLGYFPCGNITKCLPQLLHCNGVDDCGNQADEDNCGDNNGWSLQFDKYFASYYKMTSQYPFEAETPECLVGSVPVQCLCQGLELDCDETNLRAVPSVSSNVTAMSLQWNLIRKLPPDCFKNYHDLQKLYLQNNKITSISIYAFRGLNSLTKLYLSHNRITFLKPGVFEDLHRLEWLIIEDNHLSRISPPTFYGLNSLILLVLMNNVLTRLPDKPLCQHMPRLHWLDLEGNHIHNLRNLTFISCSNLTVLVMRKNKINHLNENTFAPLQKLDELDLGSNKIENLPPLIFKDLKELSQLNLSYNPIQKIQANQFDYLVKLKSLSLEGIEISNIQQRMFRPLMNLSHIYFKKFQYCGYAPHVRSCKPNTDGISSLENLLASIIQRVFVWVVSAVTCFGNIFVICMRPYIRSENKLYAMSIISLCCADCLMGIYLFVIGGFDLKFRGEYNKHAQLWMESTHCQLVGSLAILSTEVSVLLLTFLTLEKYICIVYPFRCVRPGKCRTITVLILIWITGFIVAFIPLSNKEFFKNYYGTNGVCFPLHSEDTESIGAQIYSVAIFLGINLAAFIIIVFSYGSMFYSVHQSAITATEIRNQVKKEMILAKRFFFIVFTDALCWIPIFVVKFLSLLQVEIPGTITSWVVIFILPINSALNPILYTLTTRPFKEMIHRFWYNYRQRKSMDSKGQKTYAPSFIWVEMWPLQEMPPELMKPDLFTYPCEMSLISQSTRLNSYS
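HEK293T cells stably expressing RXFP1 were pretreated with the PDE4 inhibitor Ro 20174, exposed to compounds for 30 min at 37C, lysed, and cAMP was read by TR-FRET. Data normalized to buffer (basal) and 29 nM porcine relaxin (100%).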
RXFP1 antagonist: qHTS Assay for Antagonists of the Relaxin Receptor RXFP1. Relaxin receptor 1 (Homo sapiens), Q9HBX9. HEK293-RXFP1, relaxin-stimulated cAMP HTRF, 30 min; stronger effect = lower value. activity change, negative = inhibition, % at 57.5 µM. 350,000 compounds, 0.59% hits. AID 1259400, 2018;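 active = activity change of -60% or lower, but not beyond a set lower limit; inconclusive = change between -60% and -40%, or beyond the set limit; inactive = change above -40%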; note: % is set by controls: 0 for no effect and ±100 for the full control effect
pAkt inh: HTS Assay for Inhibitors of Akt Phophorylation: Primary Screen; Neuro2A IGF-stimulated pAkt S473 HTRF, 20 min; stronger effect = lower value; activity change, % for hits at 50 µM; 360,000 compounds, 0.32% hits; in the data active = activity change below about -80%; inconclusive = mostly about -51% to -80%; note: % is set by controls: 0 for no effect and ±100 for the full control effect
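Neuro2A cells (4,500/well, DMEM with 0.5% FBS) were treated with compound at a single 50 µM final concentration, stimulated with 6 nM IGF for 20 min at 37 °C, and lysed. Phospho-Akt Ser473 was read by HTRF as 665/615 ratio ×10^4.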
gsp antagonist: qHTS for Antagonists of gsp, the Etiologic Mutation Responsible for Fibrous Dysplasia/McCune-Albright Syndrome: qHTS; Potency, µM (series often up to 76.9 µM), inactives show at the top dose activity change, negative = inhibition, most hits filed as inhibitors; gsp-mutant cells, cAMP HTRF, 30 min; 340,000 compounds, 0.4% hits; calls by dose curve; cell line not stated here;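 note: intracellular cAMP measured with PDE inhibitor Ro 20-1724 present during compound exposure; potency is the fitted concentration of half-maximal effect; % is set by controls: 0 for no effect and ±100 for the full control effect; nearly all actives have a fitted effect of over 65% in size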
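G418-selected cells were plated in DMEM/10% FBS for 16-24 h at 37C, then treated with compounds plus the PDE inhibitor […] (300 uM solution added) for 30 min at 37C. Intracellular cAMP was measured by HTRF after 30 min lysis at room temperature.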
gsp ag: qHTS for Agonist of gsp, the Etiologic Mutation Responsible for Fibrous Dysplasia/McCune-Albright Syndrome: qHTS. gsp mutant cells, cAMP HTRF, 30 min. Potency, µM (doses to about 76.9 µM), without a hit: at the highest dose activation (cAMP increase), most hits filed as activators. 340,000 compounds, 0.13% hits; active = well fitted activation curve with a large enough effect; inconclusive = small, poorly fitted or top-dose-only effect, or another doubt; inactive = no such curve, though single readings can be large or run the other way; cell line not stated here;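 note: phosphodiesterase inhibitor Ro 20-1724 added with compounds to block cAMP breakdown; potency is the fitted concentration of half-maximal effect; nearly all actives have a fitted effect of over 60% in size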
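Cells stably selected in G418 were plated at 2000/well, grown 16-24 hr, then given compounds in DMSO with the PDE inhibitor […] (300 uM solution added) for 30 min at 37C; cAMP was read by HTRF.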
TSHR antag: Antagonists of the Thyroid Stimulating Hormone Receptor: HTS campaign. 330,000 compounds, 0.2% hits. Thyrotropin receptor (Homo sapiens), P16473. TSHR-expressing cells, TSH-stimulated cAMP HTRF, 2 h; stronger effect = lower value. activity change, negative = inhibition, % at 11.5 µM;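 active = activity change below a set negative limit, meaning inhibition stronger than a set level, cut at about -70% in these data; inconclusive = activity change between two set negative limits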; note: % is set by controls: 0 for no effect and ±100 for the full control effect
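Read-out is FRET at 665 nm (cryptate excitation 337 nm) from a cryptate-tagged anti-cAMP antibody, competed by cell cAMP against cAMP-d2. Compounds are tested on freshly harvested TSHR cells challenged with 4nM TSH (EC80) for 2 hours at 37 deg C.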
Numbers without * were called inactive; i = inactive; ? = inconclusive; nt = not tested or not shown; [ ] = another dose, or the depositor's remark.

SMILES	RXFP1 agonist	RXFP1 antagonist	pAkt inh	gsp antagonist	gsp ag	TSHR antag
Cc1ccc(NC(=O)c2sccc2C)nc1	-3.3%	-4.8	i	5.0%	?	3.5
N#Cc1c(NC(=S)NC(=O)Cc2cccs2)sc2c1CCCCC2	3.2%	2.0	i	31.6µM*	32.1%	-2.8
O=C(Nc1cccc2c(=O)cc(-c3nn[nH]n3)oc12)c1ccc(OCCCCc2ccccc2)cc1	nt	-29.0	nt	nt	nt	nt
C=C1N(C)c2cc([N+](=O)[O-])c(N)cc2C1(C)C	-3.7%	-71.0*	i	28.2µM*	-10.8%[15.4 µM]	-6.2
COCCN(CC(=O)Nc1cccc(C)c1C)C(=O)c1ccc(S(=O)(=O)N2CCOCC2)cc1	-1.2%	-9.0	i	8.0%	-24.4%	9.3
CCCNC(=O)NS(=O)(=O)c1ccc(Cl)cc1	4.4%	14.3	i	-5.4%	nt	-11.7
O=[N+]([O-])c1cc(CN2CCOCC2)c2cccnc2c1O	0.1%	-102.1*	i	-20.0%	-3.1%[15.4 µM]	11.7
CCCC(O)(c1ccc(Cl)cc1)C(CN1CCOCC1)c1ccc(Cl)cc1 (stereo unspecified)	-0.9%	-32.1	i	-10.7%	-2.0%	-0.2
COc1cccc(Oc2cncnc2-c2ccc(OC)cc2O)c1	0.9%	-3.5	i	28.2µM*	14.2%	-5.4
COc1ccc(-n2ncc(N(C)n3cccc3)c(Cl)c2=O)cc1	-1.4%	-9.4	-114.7%*	7.6%[15.4 µM]	-0.6%	0.6
COc1cc(S(=O)(=O)Nc2ccc3c(c2)C(=O)N(C)C3=O)ccc1NC(C)=O	nt	11.4	i	2.4%	-18.3%	12.6
COc1ccccc1NC(=O)N1CCN(c2ccnc3cc(Cl)ccc23)CC1	-2.2%	-36.0	i	35.5µM*	-2.9%[15.4 µM]	27.9
COc1ccc(CCNc2ncnc3sc(C)cc23)cc1OC	-0.2%	-18.2	i	35.5µM*	-20.7%	?
COc1ccccc1N1CCN(C(=O)c2cc3ccc4ccc(C)[nH]c4c3n2)CC1	-2.7%	nt	nt	nt	nt	nt
CCN(CC)CCCNc1ccc2ncn3c4ccc(O)cc4c(=O)c1c23	nt	-21.2	i	?	11.2µM*	nt
Cc1ccc(C)c(NC(=O)CCc2c(C)n(C)c3cc(-c4ccccc4C)nn3c2=O)c1	22.1%	5.5	nt	nt	nt	nt
Cc1ccc(S(=O)(=O)N2CCN(C(=O)CSc3nc4ccccc4c(=O)[nH]3)CC2)cc1	?	5.5	-95.3%*	6.1%	14.3%	5.2
O=C(c1ccc(CSc2nc3ccncc3[nH]2)cc1)N1CCN(c2cccc(Cl)c2)CC1	0.1%	-10.1	i	35.5µM*	?	-7.1
CCN(CC)S(=O)(=O)c1ccc2c(c1)nc(SCn1nnc3ccccc3c1=O)n2CC	26.8%	4.7	i	6.5%	35.5µM*	6.0
COC(=O)Cc1c(C)c2c(O)cc(C)cc2oc1=O	15.8µM*	32.5	nt	31.7%	?	nt
COc1ccc(OCC(=O)N2CCN(c3nnc(-c4ccc(C)cc4)c4ccccc34)CC2)cc1	1.7%	-14.1	i	28.2µM*	-3.2%[15.4 µM]	-13.4
CC(C)CC(C)c1cc(N)nc2nc3ccccc3n12 (stereo unspecified)	3.1%	-61.1*	i	-5.2%	-1.6%[15.4 µM]	-12.9
Cc1ccc(SCC(=O)NCc2ccccc2)cc1	1.7%	8.2	i	8.2%	0.8%	-7.3
